The full list was thinned out, with hits kept by preference.
Tg IFNy HTS = inhibitors of Toxoplasma gondii growth with IFN-gamma | Toxoplasma gondii growth in IFN-gamma-treated host cells; stronger effect = lower value | activity change, negative = inhibition, % (test concentration not listed) | 3.8% of 69,000 active; in the data active means activity change below about -70%, passing the limit was not always enough;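 further: host cells are HeLa cells infected with Toxoplasma gondii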
Large screens that a line does not name were inactive; ! = a repeat was not active.

NCC1Cc2cc(-c3ccc(Cn4ccnc4)cc3)cc(F)c2O1 (centres undefined)	none
Cc1ccc(CNC(=O)c2ccc(-c3nc(CN4CCc5ccccc54)c(C)o3)cc2)o1	none
CN(C)S(=O)(=O)N1CC2CCC1C2Oc1ccccn1 (centres undefined)	none
COc1ccccc1-c1nc(C)c(-c2ccc(SCc3ccccc3Cl)nn2)s1	none
O=C(C1CCC1)N1CC[C@H]2CN(Cc3ccc(Cl)cc3)S(=O)(=O)[C@@H]2CC1	none
Cc1nc(-c2ccccc2)sc1-c1nc(-c2ccc(C(C)(C)C)cc2)no1	Tg IFNy HTS -77
CCc1nc(C)c(C(=O)N(C)Cc2snnc2C)o1	none
c1ccc(-c2ccsc2-c2ccccc2)cc1	none
Cc1c(C(C)NC(=O)c2cnc(-c3ccc(Cl)cc3)nc2)cnn1C (centres undefined)	none
C=CCN(C)C(=O)c1coc(COc2ccc3ccc(OC)cc3c2)n1	none
CC1CCN(S(=O)(=O)c2ccc3c(c2)CCC(=O)N3CC(=O)NCc2ccc3c(c2)OCO3)CC1	none
CC(=O)Nc1ccc(S(=O)(=O)N2CCC(n3cnc4cccnc43)CC2)cc1	Tg IFNy HTS -96
O=C(c1ccc2[nH]ccc2c1)N1CCC(Cn2cc(-c3cccnc3)nn2)CC1	none
CN(C)S(=O)(=O)c1ccc2c(c1)cc(C(=O)NCc1ccccc1Cl)n2Cc1ccncc1	Tg IFNy HTS -95
Cc1ccc(-c2nc3c(s2)CN(C(=O)NCc2ccccc2)CC3)cc1	none
CN(C)S(=O)(=O)c1ccc2c(c1)cc(C(=O)NC1CCCC1)n2Cc1ccncc1	none
COc1ccc(C2c3[nH]c4ccccc4c3CCN2C(=O)c2cccc(OC)c2)cc1 (centres undefined)	Tg IFNy HTS -99
CNC(=S)N1N=C(c2c(-c3ccccc3)c3cc(Cl)ccc3[nH]c2=O)CC1c1ccccc1OC (centres undefined)	none
Cc1cccc(C)c1-n1nnnc1-c1cnccc1C(F)(F)F	none
CCN(CC)C(=O)C1Cn2ccnc2C2(CCN(C(=O)C3CCOCC3)CC2)O1 (centres undefined)	none
OC[C@H]1O[C@@H](n2cnc3c(Nc4ccccc4)ncnc32)[C@H](O)[C@@H]1O	Tg IFNy HTS -82.5
S=C(NCc1ccccc1)NCc1cccc(CNC(=S)NCc2ccccc2)c1	none
CC(C)c1ccc(NC(=O)Cn2c(=O)ccc3cc(S(=O)(=O)N4CCCC4)ccc32)cc1	Tg IFNy HTS -78
O=C(CSCCOc1ccccc1)N1CCOCC1	none
CC(C)n1nc(-c2cc3cc(O)ccc3[nH]2)c2c(N)ncnc21	none
O=C(c1ccc(F)cc1F)N1CCC(c2nc3ccc(-c4cccnc4)cn3n2)CC1	none
Cc1ccc(S(=O)(=O)N(C)c2cncc(C(=O)N3CCN(c4cccc(C)c4C)CC3)c2)cc1	none
COc1cccc(OCC(=O)NCCc2csc(-c3ccc(F)cc3)n2)c1	none
O=C1N(Cc2ccccc2)C(=O)C2(CCN(Cc3ccsc3)CC2)N1CCc1ccccc1	none
C=CCN(C(=O)CCc1c(C)nn(C)c1C)C1CCS(=O)(=O)C1 (centres undefined)	none
O=C(NCc1cccc(CN2CCCCCC2)c1)c1ccc(Cn2cncn2)cc1	none
Cc1nc(-c2cccnc2)nc(N2CCCN(c3ccc(C(F)(F)F)cn3)CC2)c1Cl	Tg IFNy HTS -98
CN(C)C(CNC(=O)Cc1cccc2cccnc12)c1cccc(Cl)c1 (centres undefined)	none
CO[C@H]1CN(C)C(=O)c2cc(NC(=O)c3ccc(Oc4ccccc4)cc3)ccc2OC[C@@H](C)NC[C@H]1C	none
CNC(=O)N1CCN(Cc2cnn(C)c2)CC2(CCCC(=O)N2)C1 (centres undefined)	none
CC1CCCCN1CCNC(=O)c1csc(-c2ccc(N3CCCC3)nc2)n1 (centres undefined)	none
CC(=O)Nc1ccc(NC(=O)CN2C(=O)CCc3cc(S(=O)(=O)N4CCC(C)CC4)ccc32)cc1	none
C=CCn1c(-c2c(-c3ccccc3)ncn2CCc2cnc[nH]2)nc2ccccc21	none
S=C(Nc1ccc(Cl)cc1Cl)NC(Cn1ccnc1)c1ccccc1 (centres undefined)	none
CCOCc1cncc2c1CCN(S(=O)(=O)c1cn(C)cn1)C2	none
O=C1CC(c2cccc(Br)c2)c2cc3c(cc2N1)CCC3 (centres undefined)	Tg IFNy HTS -83
CCOC(=O)c1cc(C)nc2c1c(=O)n(Cc1nc(-c3ccc(OC)cc3)oc1C)c(=O)n2C	none
Cc1ncc(-c2c(-c3ccccc3)ncn2CCNC(=O)c2ccncc2)s1	none
CC(C)c1noc(CCC(=O)N2CCN(c3nc4ccccc4s3)CC2)n1	none
O=C(NCc1cccc(-n2cccn2)c1)c1cc2ncccn2n1	none
CCS(=O)(=O)N1CCC2(CC1)OC(=O)C(C)=C2C(=O)Nc1ccc(F)cc1	none
Cc1ncc(CO)c(CN(C)CC2COc3ccccc3O2)c1O (centres undefined)	none
